This note sets out measurements from PubChem BioAssay (EPA / NIEHS).

Records with an inconclusive call do not appear. Calls of active or inactive are those of the source. The calls were made as follows: active = hit-call score of the fitted dose curve at least 0.9, where 1 is the maximum; inconclusive = response in the unintended direction; inactive = score below 0.9.

In experiment [1] the target is Cellular tumor antigen p53 (Homo sapiens) (UniProt P04637). Kind of experiment: TOX21_p53_BLA_p2_ratio: Tox21 HCT-116 p53 Agonism Beta-lactamase Assay, Ratio, Phase 2 (AID 2283592). The essentials: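 In this cell-based reporter format, HCT116 cells were dosed with chemicals delivered from DMSO by 217-fold dilution and incubated 16 h at 37C. Emission at 460 and 530 nm after 2 h CCF4-AM loading provided the ratio, fitted upward versus DMSO.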
Cellular tumor antigen p53 (Homo sapiens), sequence (P04637 whole entry, looked up): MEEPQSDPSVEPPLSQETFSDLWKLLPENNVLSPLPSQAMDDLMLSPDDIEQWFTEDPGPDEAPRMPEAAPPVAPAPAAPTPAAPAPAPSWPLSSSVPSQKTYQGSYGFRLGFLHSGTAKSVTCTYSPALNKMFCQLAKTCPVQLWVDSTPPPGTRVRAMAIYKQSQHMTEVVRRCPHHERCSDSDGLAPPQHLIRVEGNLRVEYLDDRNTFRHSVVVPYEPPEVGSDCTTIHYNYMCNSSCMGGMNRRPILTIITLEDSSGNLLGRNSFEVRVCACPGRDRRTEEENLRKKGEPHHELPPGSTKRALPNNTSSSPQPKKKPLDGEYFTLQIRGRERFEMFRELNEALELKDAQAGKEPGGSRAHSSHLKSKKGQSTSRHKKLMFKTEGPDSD

Experiment [2] shares this target. Put plainly: TOX21_p53_BLA_p3_ratio: Tox21 HCT-116 p53 Agonism Beta-lactamase Assay, Ratio, Phase 3 (AID 2283596). The essentials:
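HCT116 p53-bla cells (4000/well) given compound in DMSO (217-fold dilution) after 5 h, incubated 16 h at 37C. CCF4-AM substrate 2 h at room temperature; 460/530 nm emission ratio, gain fitted against DMSO.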

Experiment [3] shares this target. Put plainly: TOX21_p53_BLA_p5_ratio: Tox21 HCT-116 p53 Agonism Beta-lactamase Assay, Ratio, Phase 5 (AID 2283599). The essentials:
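Beta-lactamase reporter ratio (blue 460 nm over green 530 nm, 405 nm excitation) after 2 h CCF4-AM loading, in HCT-116 cells exposed 16 h at 37 C to compounds pinned at 217-fold dilution. Increases relative to DMSO baseline scored.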

Experiment [4] shares this target. Put plainly: TOX21_p53_BLA_p4_ratio: Tox21 HCT-116 p53 Agonism Beta-lactamase Assay, Ratio, Phase 4 (AID 2283601). The essentials:
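Signal is the blue/green (460nm/530nm) ratio of cleaved versus uncleaved CCF4-AM substrate, read after 2 h substrate loading. Cells were HCT116 carrying the p53-responsive beta-lactamase reporter, dosed 16 h at 37C, 5% CO2; CellTiter-Glo measured in parallel.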

A short description of experiment [5]: TOX21_p53_BLA_p5_viability: Viability Assessment in the Tox21 HCT-116 p53 Agonism Beta-lactamase Assay, Phase 5 (AID 2283600). The method in brief: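 Compounds, pinned from DMSO at 217-fold dilution, were left on the cells for 16 h. The viability endpoint was ATP content measured by CellTiter-Glo luminescence, where falling signal reflects cytotoxicity.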

In the case of `Cc1ccccc1OCC(O)CNCCOc1ccc(C(N)=O)cc1` (stereo unspecified), the result in experiment [1], in experiment [2], in experiment [3] and in experiment [4] was inactive.

On to `O=C1OC(=O)c2cccc3cccc1c23`, for which the result in experiment [1], in experiment [2], in experiment [3] and in experiment [4] was inactive.

In the case of `CC(C)(C)C(=O)NCCCC(=O)O`, the result in experiment [1], in experiment [2], in experiment [3], in experiment [5] and in experiment [4] was inactive.

For the compound `C=CC(=O)[O-].C=CC(=O)[O-].[Zn+2]`, the result in experiment [1], in experiment [2], in experiment [3] and in experiment [4] was inactive.

Regarding `NC(=O)c1ccccc1[N+](=O)[O-]`, the outcome in experiment [1], in experiment [2], in experiment [3] and in experiment [4] was inactive.

For orientation: AC50 means the concentration giving half of the maximal activity seen. Take `O=C(c1ccc(O)cc1)c1ccc(O)cc1`: the outcome in experiment [1], in experiment [2] and in experiment [3] was inactive. In addition, the AC50 in experiment [4] is 75.5 µM (active).

In the case of `CC(C)N=C=NC(C)C`, the result in experiment [1], in experiment [2], in experiment [3], in experiment [5] and in experiment [4] was inactive.

On to `CC(CN1c2ccccc2Sc2cccnc21)N(C)C` (stereo unspecified), for which the result in experiment [1], in experiment [2], in experiment [3] and in experiment [4] was inactive.

For `COc1cc(C(=S)N2CCOCC2)ccc1O`, the result in experiment [1], in experiment [2], in experiment [3], in experiment [5] and in experiment [4] was inactive.

Turning to `CC(C)OC(=O)CCC(=O)OC(C)C`, the result in experiment [1], in experiment [2], in experiment [3], in experiment [5] and in experiment [4] was inactive.

Consider `C[C@@](Cc1ccc(O)c(O)c1)(NN)C(=O)O`, for which the result in experiment [1], in experiment [2], in experiment [3], in experiment [5] and in experiment [4] was inactive.

`NS(=O)(=O)c1cc2c(cc1Cl)NC(C(Cl)Cl)NS2(=O)=O` (stereo unspecified): the result in experiment [1], in experiment [2], in experiment [3], in experiment [5] and in experiment [4] was inactive.

On to `CC[C@]1(O)C[C@H]2CN(CCc3c([nH]c4ccccc34)[C@@](C(=O)OC)(c3cc4c(cc3OC)N(C=O)[C@H]3[C@@](O)(C(=O)OC)[C@H](OC(C)=O)[C@]5(CC)C=CCN6CC[C@]43[C@@H]65)C2)C1`, for which the AC50 in experiment [1] is 0.0112 µM (active); in experiment [2] it was 0.00209 µM (active); in experiment [3], 0.00486 µM (active); in experiment [4] it was 0.0184 µM (active). The compound was classed as inactive in experiment [5].

For the compound `CN1C[C@H]2c3ccccc3Oc3ccc(Cl)cc3[C@@H]2C1`, the result in experiment [1], in experiment [3] and in experiment [4] was inactive. In experiment [2], the AC50 is 43.8 µM (active).

`CCOC(=O)c1ccc(I)cc1`: the outcome in experiment [1], in experiment [2], in experiment [3] and in experiment [4] was inactive.

With `CC(=O)OCC(=O)[C@@]1(O)CC[C@H]2[C@@H]3CCC4=CC(=O)CC[C@]4(C)C3=CC[C@@]21C`, the outcome in experiment [1], in experiment [2], in experiment [3], in experiment [5] and in experiment [4] was inactive.

As to `NC(=O)CC[C@@H]1NC(=O)[C@H](Cc2ccccc2)NC(=O)[C@H](Cc2ccc(O)cc2)NC(=O)[C@@H](N)CSSC[C@@H](C(=O)N2CCC[C@H]2C(=O)N[C@@H](CCCN=C(N)N)C(=O)NCC(N)=O)NC(=O)[C@H](CC(N)=O)NC1=O`, the result in experiment [1], in experiment [2], in experiment [3] and in experiment [4] was inactive.

In the case of `O=C(O)[C@H](O)c1ccccc1`, the outcome in experiment [1], in experiment [2], in experiment [3], in experiment [5] and in experiment [4] was inactive.

With `COc1cc(C(=O)NCCCCCC(=O)O)cc(OC)c1OC`, the outcome in experiment [1], in experiment [2], in experiment [3] and in experiment [4] was inactive.

On to `CCCOc1ccc2nc(NC(=O)OC)[nH]c2c1`, for which the outcome in experiment [1], in experiment [3] and in experiment [4] was inactive. Besides, the AC50 in experiment [2] was 0.24 µM (active).

As to `COc1cc(Nc2c(C#N)cnc3cc(OCCCN4CCN(C)CC4)c(OC)cc23)c(Cl)cc1Cl`, the result in experiment [1] was inactive. Besides, the AC50 was 17.8 µM (active) in experiment [2], 10.9 µM (active) in experiment [3] and 7.74 µM (active) in experiment [4].

Regarding `NC1[C@H]2CN(c3nc4c(cc3F)c(=O)c(C(=O)O)cn4-c3ccc(F)cc3F)C[C@@H]12` (stereo partly specified), the AC50 was 30.4 µM (active) in experiment [1] and 27.3 µM (active) in experiment [2]. Also, the outcome in experiment [3] and in experiment [4] was inactive.

Regarding `C=CC(=O)OCCOCC(CC)(COCCOC(=O)C=C)COCCOC(=O)C=C`, the outcome in experiment [1], in experiment [2], in experiment [3], in experiment [5] and in experiment [4] was inactive.

For the compound `CN1CCN(c2c(F)cc3c(=O)c(C(=O)O)cn4c3c2SCC4)CC1`, the result in experiment [1], in experiment [2], in experiment [3] and in experiment [4] was inactive.

Consider `Cc1ccnc2c1NC(=O)c1cccnc1N2C1CC1`, for which the outcome in experiment [1], in experiment [2], in experiment [3], in experiment [5] and in experiment [4] was inactive.

With `NC[C@H]1O[C@H](O[C@H]2[C@H](O[C@@H]3O[C@H](CO)[C@@H](O)[C@H]3O)C(O)[C@H](N)C[C@@H]2N)[C@H](N)[C@@H](O)[C@@H]1O` (stereo partly specified), the outcome in experiment [1], in experiment [2], in experiment [3] and in experiment [4] was inactive.

As for `COC(=O)Nc1nc2ccc(C(=O)c3ccccc3)cc2[nH]1`, the AC50 in experiment [1] was 0.192 µM (active). For the same compound, the outcome in experiment [2], in experiment [3] and in experiment [4] was inactive.

As to `Cc1ccc(Cl)c(N)c1Cl`, the result in experiment [1], in experiment [2], in experiment [3] and in experiment [4] was inactive.

As for `NC(=O)Cc1cccc2ccccc12`, the outcome in experiment [1], in experiment [2], in experiment [3], in experiment [5] and in experiment [4] was inactive.

For `COc1ccc(-c2nc3ccc(C4=NNC(=O)CC4C)cc3[nH]2)cc1` (stereo unspecified), the AC50 is 17.1 µM (active) in experiment [1], 21.5 µM (active) in experiment [2], 16.3 µM (active) in experiment [3] and 15 µM (active) in experiment [4]. Further, in experiment [5], the call was inactive.

Turning to `CCOc1cc(NC(C)=O)ccc1C(=O)OC`, the outcome in experiment [1], in experiment [2], in experiment [3], in experiment [5] and in experiment [4] was inactive.

With `CN1c2c(nc(N)[nH]c2=O)NCC1CNc1ccc(C(=O)NC(CCC(=O)O)C(=O)O)cc1` (stereo unspecified), the outcome in experiment [1], in experiment [2], in experiment [3], in experiment [5] and in experiment [4] was inactive.

Consider `NC(=O)CC[C@@H](N)C(=O)O`, for which the outcome in experiment [1], in experiment [2], in experiment [3], in experiment [5] and in experiment [4] was inactive.

Take `NC(=O)c1ccc[n+]([C@@H]2O[C@H](COP(=O)([O-])OP(=O)(O)OC[C@H]3O[C@@H](n4cnc5c(N)ncnc54)[C@H](O)[C@@H]3O)[C@@H](O)[C@H]2O)c1`: the result in experiment [1], in experiment [2], in experiment [3] and in experiment [4] was inactive.

In the case of `O=C(CCNNC(=O)c1ccncc1)NCc1ccccc1`, the result in experiment [1], in experiment [2], in experiment [3] and in experiment [4] was inactive.
